Only some compounds are listed: those with a hit (about 16% of all), similar ones and a draw of the others.
uPA surface inh: qHTS for Inhibitors of Cell Surface uPA Generation | cell surface uPA generation assay, qHTS | 330,000 tested, 0.31% active | Potency, µM (series often up to 38.3 µM), hits mostly inhibitors; active = well fitted inhibition curve with a large enough effect; inconclusive = small, poorly fitted or top-dose-only effect; inactive = no such curve, though single readings can be large or run the other way; tested in mouse RAW 264.7 cells; note: nearly all actives have a fitted effect of over 55% in size
miR-21 act: qHTS Assay for Modulators of miRNAs and/orActivators of miR-21 | AID 2288, 2010 | HeLa miR-21 FLuc reporter, luciferase, 48 h | 340,000 tested, under 10 active | Potency, µM (top dose mostly 38.3 µM), usual class: activators;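 note: miR-21 action dims this reporter so a rising signal means less miR-21 action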
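HeLa miR-21-FLuc reporter line, endogenous miR-21; 2000 cells/well in DMEM/10% FBS; compound titration up to ~40uM final, 48 h, 37 degree Celsius; luciferase detection reagent, 15 min lysis, CCD luminescence.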
TDP1 cell CPT: qHTS for Inhibitors of human tyrosyl-DNA phosphodiesterase 1 (TDP1): qHTS in cells in presence of CPT | Potency, µM (top dose mostly 46.2 µM), most hits filed as inhibitors | 420,000 tested, 12% active | chicken DT40 Tdp1-/-;hTDP1 cells + 20 nM CPT, ATP luminescence, 48 h; note: nearly all actives have a fitted effect of over 55% in size
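Cell growth measured by CellTiter-Glo luminescence after a minimum 48 h, 37 C compound exposure with 20 nM CPT in Tdp1-knockout DT40 cells stably expressing hTDP1, seeded 400/well; qHTS titration format.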
TDP1 inh: qHTS Assay for Inhibitors of Tyrosyl-DNA Phosphodiesterase (TDP1); Potency, µM (doses to about 130 µM), usual class: inhibitors; Tyrosyl-DNA phosphodiesterase 1 (Homo sapiens), Q9NUW8; 350,000 tested, 0.28% active; recombinant TDP1, AlphaScreen DNA substrate cleavage; note: nearly all actives have a fitted effect of over 40% in size
Target sequence (Q9NUW8 whole entry, looked up): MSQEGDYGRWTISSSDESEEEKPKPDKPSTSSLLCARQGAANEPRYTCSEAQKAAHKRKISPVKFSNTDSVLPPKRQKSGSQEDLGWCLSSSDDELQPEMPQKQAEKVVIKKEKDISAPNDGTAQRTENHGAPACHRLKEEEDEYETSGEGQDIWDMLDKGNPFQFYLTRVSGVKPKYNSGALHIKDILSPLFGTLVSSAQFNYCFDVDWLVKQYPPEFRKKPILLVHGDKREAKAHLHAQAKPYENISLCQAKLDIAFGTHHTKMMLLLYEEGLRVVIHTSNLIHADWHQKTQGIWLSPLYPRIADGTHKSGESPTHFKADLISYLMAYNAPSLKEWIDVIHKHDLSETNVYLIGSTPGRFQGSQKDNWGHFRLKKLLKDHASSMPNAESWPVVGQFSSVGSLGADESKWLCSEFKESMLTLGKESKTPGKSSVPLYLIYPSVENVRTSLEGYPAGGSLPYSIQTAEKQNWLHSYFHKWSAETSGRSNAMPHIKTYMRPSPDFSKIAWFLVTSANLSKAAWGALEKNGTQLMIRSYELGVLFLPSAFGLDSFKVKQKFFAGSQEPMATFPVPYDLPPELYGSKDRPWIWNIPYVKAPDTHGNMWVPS
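Recombinant human Tdp1 (E. coli-expressed, 1 nM final) preincubated with compounds 15 min at room temperature, then 5'-biotin/3'-phosphotyrosine-FITC DNA substrate (15 nM final) added for 5 min. AlphaScreen beads (10 ug/ml final) added 10 min; cleavage lowers signal.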
TDP1 cell noCPT: qHTS for Inhibitors of human tyrosyl-DNA phosphodiesterase 1 (TDP1): qHTS in cells in absence of CPT. 420,000 tested, 15% active. Potency, µM (highest dose often 46.2 µM), hits mostly inhibitors. DT40 Tdp1-/- hTDP1 cells, no CPT, ATP luminescence, 48 h. AID 686978, 2013; note: nearly all actives have a fitted effect of over 55% in size
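Chicken DT40 Tdp1-/- cells stably complemented with human TDP1 were seeded at 400 cells/well with DMSO in place of 20 nM camptothecin. After compound pinning, cells grew at least 48 hr at 37 °C; viability read by CellTiter-Glo luminescence.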
Of the large screens only hits and unclear results are named; the others gave an inactive call. Unless noted, calls come from the whole dose curve; as a rule, active = well fitted curve in the direction sought with a large enough effect; inconclusive = small, poorly fitted or top-dose-only effect, or another doubt; inactive = no such curve, though single readings can be large; an effect the other way counts as inactive or inconclusive.

O=C(NCC1OCCCN1S(=O)(=O)c1ccc(F)cc1)C(=O)NC1CCCC1 (centres undefined)	none
CCOC(=O)c1[nH]c(C)c(C(=O)Nc2ccccc2C)c1C	uPA surface inh inconclusive, TDP1 cell CPT 1.6µM, TDP1 cell noCPT 1.5µM
C=CCCC(=O)Nc1nc(C)c(-c2csc(Nc3cccc(OC)c3)n2)s1	TDP1 cell CPT 16µM, TDP1 cell noCPT 16µM
O=S(=O)(NCc1nnc2c(C(F)(F)F)cc(Cl)cn12)c1ccccc1	none
CCCN1C(=O)C(O)(CC(=O)c2ccc3c(c2)OCCO3)c2ccccc21 (centres undefined)	TDP1 cell CPT inconclusive, TDP1 cell noCPT inconclusive
COc1ccc(CN2CCN(Cc3c[nH]c4ccccc34)CC2)cc1	TDP1 cell CPT 6.5µM, TDP1 cell noCPT 13µM (no result: TDP1 inh)
CN(C)S(=O)(=O)N(CC(=O)NCCSc1ccc(Cl)cc1)c1ccccc1	TDP1 cell CPT inconclusive, TDP1 cell noCPT inconclusive (no result: uPA surface inh)
Cc1cnc(C(=O)N2CCN(S(=O)(=O)c3cc(C(F)(F)F)cc(C(F)(F)F)c3)CC2)cn1	TDP1 cell noCPT inconclusive (no result: miR-21 act, TDP1 inh)
Clc1ccccc1-c1nnc2sc(C3COc4ccccc4O3)nn12 (centres undefined)	TDP1 cell CPT inconclusive (no result: uPA surface inh)
O=c1c2ccccc2nc(/C=C/c2ccccc2)n1CCCO	TDP1 cell CPT inconclusive, TDP1 cell noCPT inconclusive (no result: TDP1 inh)
Cc1ccc(CN2CCN(Cc3cccc4c3OCO4)CC2CCO)cc1 (centres undefined)	TDP1 cell CPT inconclusive, TDP1 cell noCPT inconclusive
CCCN(CCC)CCCNC(=O)c1ccc2c(Cl)c3c(nc2c1)CCC3	TDP1 cell CPT inconclusive, TDP1 cell noCPT 18µM (no result: TDP1 inh)
COc1cccc(CNC(=O)[C@@H](C)N2C(=O)N3CCc4c([nH]c5ccc(OC)cc45)C3(C)C2=O)c1 (some centres undefined)	TDP1 cell CPT 15µM, TDP1 cell noCPT 16µM (no result: TDP1 inh)
CCC(=O)NC(c1ccc(C)cc1)c1cc(Cl)c2cccnc2c1O (centres undefined)	none (no result: miR-21 act, TDP1 cell CPT, TDP1 cell noCPT)
O=C(NCc1ccco1)c1ccc(Oc2ccccc2)cc1	none
CCCc1nc2ccccc2c(=O)n1/N=C/c1ccccc1O	TDP1 cell CPT inconclusive
O=C(COC(=O)c1ccccc1SCC(=O)NC1CCS(=O)(=O)C1)NC1CCS(=O)(=O)C1 (centres undefined)	none
CCN(CC)c1ccc(NC(=O)C2CC(=O)N(Cc3ccccc3)C2)cc1 (centres undefined)	TDP1 cell CPT inconclusive, TDP1 cell noCPT 12µM
CC12Cc3ccc4ccccc4c3C=C1C[N+](C)(C)C2 (centres undefined)	none
CCn1c(=O)n(CC)c2cc(N3CCCC3)c(NC(=O)c3cccc(Cl)c3)cc21	TDP1 cell CPT 15µM, TDP1 cell noCPT 9.2µM
CCOCCCNC(=O)c1cc(-c2cccnc2)nc2ccc(S(=O)(=O)N3CCC(C)CC3)cc12	none
CCn1cc(C(=O)NCC(OC)OC)c(=O)c2cc(S(=O)(=O)N3CCC(C)CC3)ccc21	TDP1 cell CPT inconclusive, TDP1 cell noCPT 10µM
COc1ccccc1N(CC(=O)NCCSc1ccc(Cl)cc1)S(C)(=O)=O	none
Cc1nn(C2CCS(=O)(=O)C2)c(C)c1C=O (centres undefined)	TDP1 cell CPT inconclusive, TDP1 cell noCPT 21µM
C=CCN1c2ccccc2[C@]23C[C@@H](C(=O)OC)N(C(=O)c4cccs4)C2=NC(C(=O)OC)=C(C(=O)OC)[C@H]13	uPA surface inh 6.3µM, miR-21 act inconclusive, TDP1 cell CPT inconclusive, TDP1 cell noCPT inconclusive
Cc1c(NC(=O)C(C)OC(=O)/C=C/c2ccccc2)c(=O)n(-c2ccccc2)n1C (centres undefined)	none
CCOc1ccccc1NC(=S)NC(=O)C1CC1	TDP1 cell CPT inconclusive, TDP1 cell noCPT inconclusive
Cc1cc(C)cc(NCc2cc(=O)oc3cc(C)c(O)cc23)c1	TDP1 cell CPT inconclusive, TDP1 cell noCPT inconclusive (no result: TDP1 inh)
N#CC1(c2ccccc2)CCN(S(=O)(=O)c2ccc(OC(F)(F)F)cc2)CC1	TDP1 cell noCPT 15µM (no result: TDP1 inh)
Cc1[nH]n(-c2ccc([N+](=O)[O-])cc2)c(=O)c1C=NCCc1c[nH]c2ccccc12	TDP1 cell CPT 11.6µM, TDP1 cell noCPT inconclusive
CCN1CCN(c2ncc3c(n2)CCN(Cc2cc(F)cc(F)c2)C3)CC1	TDP1 cell CPT 15µM, TDP1 cell noCPT 15µM (no result: uPA surface inh)
CC(C)(C)C1c2[nH]c3ccccc3c2CCN1Cc1cccc(OCCO)c1 (centres undefined)	TDP1 cell noCPT inconclusive
Cc1cc(NS(=O)(=O)c2ccc(NC(=O)COc3ccc(Br)cc3C)cc2)no1	none (no result: uPA surface inh, TDP1 inh)
COc1ccccc1CN(C)C(=O)c1cnc(C)cn1	none (no result: TDP1 inh)
c1coc(Cn2c(SCc3nc4ccccc4[nH]3)nnc2-c2cnccn2)c1	TDP1 cell CPT inconclusive, TDP1 cell noCPT 23µM
O=C(N/N=C/c1cccc(O)c1)c1ccc(NC(=O)c2cccc([N+](=O)[O-])c2)cc1	TDP1 cell CPT inconclusive, TDP1 cell noCPT 18.4µM
CCOc1ccc(NC(=O)CN2C(=O)COc3ccc(S(=O)(=O)N4CCCCC4)cc32)cc1	TDP1 cell CPT inconclusive
Cc1nn(C)c(Oc2ccccc2)c1CCNS(=O)(=O)c1ccc(Cl)cc1	TDP1 cell CPT 16.4µM, TDP1 cell noCPT 16.4µM
Cc1ccc(C)c(NC(=O)CN(C)C(=O)c2cc([N+](=O)[O-])ccc2N2CCOCC2)c1	none (no result: miR-21 act, TDP1 inh)
CCc1ccc(NC(=O)C(=O)NCC(c2cccnc2)N2CCN(C)CC2)cc1 (centres undefined)	TDP1 cell noCPT inconclusive (no result: uPA surface inh)
Nc1ccccc1N=Cc1ccc(-c2cccc(Cl)c2)o1	TDP1 cell CPT 21µM, TDP1 cell noCPT 23µM
CCOC(=O)c1ccc2c(c1)N(Cc1cc(C)ccc1C)C(=O)c1ccccc1S2(=O)=O	TDP1 cell CPT inconclusive, TDP1 cell noCPT 16µM (no result: uPA surface inh)
O=C(O)COc1ccccc1C(Nc1cccnc1)c1cc(Cl)c2cccnc2c1O (centres undefined)	none
O=C(Nc1ccnn1C1CCN(C(=O)c2ccc(C(F)(F)F)cc2)CC1)C1CC1	none
COc1ccc(OC)c(NC(=O)Cc2coc3ccc4ccccc4c23)c1	TDP1 cell CPT inconclusive, TDP1 cell noCPT 13µM
Cc1ccccc1CSc1ncnc2ccccc12	TDP1 cell noCPT inconclusive
Cc1ccccc1C(=O)Nc1cc2c(cc1N1CCCCC1)n(C)c(=O)n2C	TDP1 cell noCPT 12µM (no result: uPA surface inh)
COc1ccc2sc(N3C(=O)CC(Cc4cccc(C)c4)C3=O)nc2c1 (centres undefined)	none
CCOC(=O)CSC1=C(C#N)C(C)C2=C(CCCC2=O)N1 (centres undefined)	none
C[C@@H]1CN([C@@H](C)CO)C(=O)c2cc(/C=C/c3ccccc3)cnc2O[C@@H]1CN(C)S(=O)(=O)c1ccc(F)cc1	none (no result: uPA surface inh, miR-21 act, TDP1 inh)
CCS(=O)(=O)N1CCN(c2ccc(C(=O)NC34CC5CC(CC(C5)C3)C4)cc2[N+](=O)[O-])CC1	TDP1 cell CPT 12µM, TDP1 cell noCPT 7.3µM

Compound activity (PubChem)
